The source made the active and inactive calls.
How the values were obtained:
[1] = test system: Human papillomavirus type 1a protein E7 (residues 44-93); test: small molecules binding HPV E7 44-93 – biochemical, small-molecule microarray, residues 44-93, 635 nm fluorescence, primary screen (AID 1108); conditions: fluorescence 635 nm, higher = more signal;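 note: E7 fragment applied at 1 µg/mL in TBST for 1 h at 4 C; score combines spot fluorescence with its signal to noise ratio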
[2] = hepatitis C replication reporter changes, two-sided – Huh7 cells, luciferase reporter, HCV replication inhibitor project, primary screen (AID 1109); conditions: Huh7 HCV replicon luciferase reporter, 48 h; higher = more signal;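 note: huh7 hepatoma cells harbouring a luciferase neomycin HCV replicon reporter; luciferase luminescence as measure of HCV replicon replication; test concentration not given here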
[3] = biological target: Left-right determination factor 2 (Homo sapiens) (UniProt O00292); test: small molecules binding LEFTY2 protein – biochemical, small-molecule microarray, 635 nm fluorescence scan, primary screen (AID 1110); conditions: higher = more signal
[4] = biological target: Calmodulin-1 (Homo sapiens) (UniProt P0DP23); test: small molecules binding calmodulin-1 with EGTA – biochemical, small-molecule microarray, Cy5-labelled CALM1, profiling panel (AID 1111); conditions: Cy5-CALM1 binding fluorescence, higher = more signal;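 note: labelled calmodulin applied in Tris saline Tween buffer holding calcium plus EGTA and DTT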
[5] = biological target: Calmodulin-1 (Homo sapiens) (UniProt P0DP23); test: small molecules binding Ca-loaded calmodulin-1 – biochemical, small-molecule microarray, Cy5-labelled CALM1, plus calcium, artefact control for SMM control-protein annotation, profiling panel (AID 1112); conditions: Cy5-CALM1 binding fluorescence, higher = more signal;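 note: score merges spot fluorescence with signal to noise from triplicate slides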
[6] = probe aWnt5a binding to arrayed compounds – biochemical, biotinylated probe, 635/667 nm fluorescence, primary screen (AID 1113); conditions: small-molecule microarray, higher = more signal;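 note: score merges 667 nm fluorescence intensity with signal-to-noise per printed feature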
[7] = probe aShh binding to arrayed compounds – biochemical, biotinylated probe, 635/667 nm fluorescence, primary screen (AID 1114); conditions: small-molecule microarray, higher = more signal;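 note: probe is biotin-labelled aShh protein from a stem cell growth factor screen; measures binding of labelled protein to compounds printed on the slide; score merges feature fluorescence at 667 nm with signal-to-noise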
[8] = probe aNog binding to arrayed compounds – biochemical, biotinylated probe, 635/667 nm fluorescence, primary screen (AID 1115); conditions: small-molecule microarray, higher = more signal;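 note: probe is biotinylated aNog protein used at 0.15 µg/mL for 1 h at 4 C; z-score combines 667 nm fluorescence of each spot with its signal to noise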
[9] = biological target: Torsin-1A-interacting protein 1 (Homo sapiens) (UniProt Q5JTV8); test: compound microarray binding of lysate hLAP1 – cell lysate, small-molecule microarray, COS7 lysate, 635/667 nm fluorescence, primary screen (AID 1116); conditions: 635 nm fluorescence, higher = more signal
[10] = biological target: Alpha-bungarotoxin (Bungarus multicinctus) (UniProt P60615); test: compounds binding labelled alpha-BTX control protein – biochemical, small-molecule microarray, Alexa647 label, 635/667 nm fluorescence, artefact control for SMM control protein annotation, profiling panel (AID 1117); conditions: alpha-BTX-A647 binding fluorescence, higher = more signal
Albumin (Bos taurus) = Albumin (Bos taurus) (UniProt P02769); test: compounds binding labelled BSA control protein – biochemical, small-molecule microarray, Alexa647 label, 635/667 nm fluorescence, artefact control for SMM control protein annotation, profiling panel (AID 1118); conditions: BSA-A647 binding, fluorescence 635 nm, higher = more signal;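 note: score merges 667 nm emission intensity and signal-to-noise per printed compound spot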
[11] = probe aXIP binding to arrayed compounds – biochemical, NeuroSMM set, 635/667 nm fluorescence, primary screen (AID 1119); conditions: small-molecule microarray, higher = more signal, called active from +8 up or from −8 down;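 note: probe is the protein aXip251-270 applied at 1 µg/mL to compound-printed slides; binding of probe to printed compounds measured as 667 nm fluorescence plus signal to noise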
[12] = probe aNOTCH3 binding on compound microarray – biochemical, small-molecule microarray, 635/667 nm fluorescence, primary screen (AID 1120); conditions: higher = more signal;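 note: probe is a biotin-tagged antibody raised against NOTCH3 rather than NOTCH3 protein; score merges spot fluorescence near 667 nm with spot signal to noise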
[13] = probe aNOTCH2 binding on compound microarray – biochemical, small-molecule microarray, 635/667 nm fluorescence, primary screen (AID 1121); conditions: higher = more signal;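 note: score merges feature fluorescence read at 667 nm with its signal to noise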
[14] = biological target: Carbonic anhydrase 2 (Homo sapiens) (UniProt P00918); test: compounds binding carbonic anhydrase 2 – biochemical, small-molecule microarray, Alexa647-labelled CAII, profiling panel (AID 1122); conditions: CAII-A647 binding fluorescence, higher = more signal
[15] = COS7 lysate on small-molecule microarray, probe aHis, 635 nm (AID 1123); conditions: COS7 cell lysate, fluorescence, higher = more signal;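 note: z-score combines 667nm fluorescence intensity with signal-to-noise per printed compound spot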
[16] = probe aLAP1 signal on lysate-treated microarray – cell lysate, small-molecule microarray, COS7 lysate, primary screen (AID 1124); conditions: probe aLAP1, fluorescence, higher = more signal;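 note: lysate comes from COS7 cells expressing LAP1 and is applied at 0.3 µg/mL; score merges spot fluorescence near 667 nm with signal-to-noise over triplicate slides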
Sam68 (KHDRBS1) = test: compounds binding KHDRBS1 protein – biochemical, small-molecule microarray, 635 nm fluorescence, primary screen (AID 1125); conditions: higher = more signal;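 note: score merges 667 nm channel intensity with signal to noise over triplicate slides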
[17] = test system: Chordin-like protein 2 (CHRDL2); test: compounds binding chordin-like 2 – biochemical, small-molecule microarray, 635 nm fluorescence, primary screen (AID 1126); conditions: fluorescence 635 nm, higher = more signal;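 note: printed compound slides probed with Chrdl2 protein at 4 µg/mL for 1 h at 4 C; score merges 667 nm emission intensity with signal to noise over three replicate slides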
[18] = biological target: Concanavalin-A (Canavalia ensiformis) (UniProt P02866); test: compounds binding concanavalin A lectin – biochemical, small-molecule microarray, Alexa647 label, 635 nm, artefact control for SMM control protein annotation, primary screen (AID 1127); conditions: ConA-A647 binding fluorescence, higher = more signal;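 note: z combines 667 nm emission intensity with signal-to-noise across three replicate slides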
Sequence of Concanavalin-A (Canavalia ensiformis) (P02866 whole entry, looked up): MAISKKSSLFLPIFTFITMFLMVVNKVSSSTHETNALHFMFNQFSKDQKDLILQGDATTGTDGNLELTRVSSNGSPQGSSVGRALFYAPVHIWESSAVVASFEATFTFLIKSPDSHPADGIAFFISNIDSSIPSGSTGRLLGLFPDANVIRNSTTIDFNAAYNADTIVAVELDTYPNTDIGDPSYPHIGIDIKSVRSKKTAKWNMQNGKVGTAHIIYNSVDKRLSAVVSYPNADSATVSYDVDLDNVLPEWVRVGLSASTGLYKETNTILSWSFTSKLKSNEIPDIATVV

Sequence of Left-right determination factor 2 (Homo sapiens) (O00292 whole entry, looked up): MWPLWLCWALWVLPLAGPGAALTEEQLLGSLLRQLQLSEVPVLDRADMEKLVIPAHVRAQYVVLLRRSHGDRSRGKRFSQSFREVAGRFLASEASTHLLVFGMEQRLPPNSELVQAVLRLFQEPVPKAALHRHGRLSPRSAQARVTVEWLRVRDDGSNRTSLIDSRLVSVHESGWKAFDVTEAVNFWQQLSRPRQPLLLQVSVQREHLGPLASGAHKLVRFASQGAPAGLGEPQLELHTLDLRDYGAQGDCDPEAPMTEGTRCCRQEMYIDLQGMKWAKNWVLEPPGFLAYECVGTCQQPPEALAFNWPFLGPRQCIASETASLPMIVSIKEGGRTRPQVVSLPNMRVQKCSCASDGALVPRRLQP
Sequence of Alpha-bungarotoxin (Bungarus multicinctus) (P60615 whole entry, looked up): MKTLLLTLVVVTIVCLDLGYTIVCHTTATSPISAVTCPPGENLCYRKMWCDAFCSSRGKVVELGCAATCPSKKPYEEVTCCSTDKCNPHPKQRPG
Sequence of Torsin-1A-interacting protein 1 (Homo sapiens) (Q5JTV8 whole entry, looked up): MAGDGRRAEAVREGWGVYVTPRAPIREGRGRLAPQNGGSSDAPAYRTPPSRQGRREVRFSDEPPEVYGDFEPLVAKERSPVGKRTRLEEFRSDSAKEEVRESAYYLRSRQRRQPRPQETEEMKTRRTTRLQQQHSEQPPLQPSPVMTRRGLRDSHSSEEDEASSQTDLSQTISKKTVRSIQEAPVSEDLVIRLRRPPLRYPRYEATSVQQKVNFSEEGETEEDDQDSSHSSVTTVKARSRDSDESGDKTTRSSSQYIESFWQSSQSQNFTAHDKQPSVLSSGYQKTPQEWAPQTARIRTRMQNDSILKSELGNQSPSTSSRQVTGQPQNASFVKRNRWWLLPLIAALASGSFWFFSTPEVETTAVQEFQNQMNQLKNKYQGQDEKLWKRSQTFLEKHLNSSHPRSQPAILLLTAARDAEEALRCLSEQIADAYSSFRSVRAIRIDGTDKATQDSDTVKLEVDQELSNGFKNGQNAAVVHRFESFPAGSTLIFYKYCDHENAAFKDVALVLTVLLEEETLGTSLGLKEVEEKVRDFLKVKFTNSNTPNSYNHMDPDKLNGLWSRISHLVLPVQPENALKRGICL
Sequence of Albumin (Bos taurus) (P02769 whole entry, looked up): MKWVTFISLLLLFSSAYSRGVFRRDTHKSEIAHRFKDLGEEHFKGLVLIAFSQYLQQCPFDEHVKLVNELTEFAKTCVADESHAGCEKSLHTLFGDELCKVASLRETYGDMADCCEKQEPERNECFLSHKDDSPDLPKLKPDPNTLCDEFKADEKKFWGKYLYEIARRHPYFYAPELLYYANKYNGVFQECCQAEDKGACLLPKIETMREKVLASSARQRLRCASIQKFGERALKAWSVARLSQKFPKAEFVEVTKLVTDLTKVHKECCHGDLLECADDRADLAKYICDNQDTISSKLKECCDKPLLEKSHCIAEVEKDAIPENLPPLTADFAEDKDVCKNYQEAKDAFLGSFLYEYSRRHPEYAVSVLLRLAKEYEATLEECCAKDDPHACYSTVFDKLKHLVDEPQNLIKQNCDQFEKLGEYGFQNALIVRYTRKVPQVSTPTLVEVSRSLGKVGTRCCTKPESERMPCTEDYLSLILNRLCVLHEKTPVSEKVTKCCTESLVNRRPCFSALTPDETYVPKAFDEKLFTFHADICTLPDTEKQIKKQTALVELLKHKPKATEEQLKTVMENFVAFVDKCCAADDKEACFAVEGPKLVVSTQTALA

Row | SMILES | composite z-score [1] | z-score [2] | composite z-score [3] | composite z-score [4] | composite z-score [5] | composite z-score [6] | composite z-score [7] | composite z-score [8] | composite z-score [9] | composite z-score [10] | composite z-score (Albumin (Bos taurus)) | composite Z-score [11] | composite z-score [12] | composite z-score [13] | composite z-score [14] | composite z-score [15] | composite z-score [16] | composite z-score (Sam68 (KHDRBS1)) | composite z-score [17] | composite z-score [18]
1 | C#CCCCON=C1C[C@@H](O)[C@@H](O)[C@@H]2[C@@H]3C(=O)N(c4ccc(F)cc4F)C(=O)[C@@H]3CC[C@@H]12 | 0.184 | 0.296 | 0.321 | -0.212 | -0.813 | -0.197 | -0.179 | 0.14 | 0.36 | 0.155 | 0.373 | -0.302 (inactive) | -0.113 | -0.0569 | -0.15 | -0.366 | 0.202 | 0.428 | 0.217 | 0.505
2 | C=CC[C@@H]1C=C[C@H](ON=C2[C@H]3CCn4c(=O)n(-c5ccccc5)c(=O)n4[C@H]3[C@H](O)[C@@H]3O[C@H]23)[C@@H](CO)O1 | -0.268 | -3.56 | 0.402 | 0.991 | -0.0461 | -0.147 | -0.0752 | -0.534 | 0.16 | 0.744 | 0.127 | -0.227 (inactive) | -0.172 | -0.101 | 0.256 | -0.143 | -0.208 | -0.862 | 0.564 | 0.535
3 | COc1ccc(O[C@@H]2[C@H](O)CO[C@@H]2C=Cc2ccccc2)cc1 | 0.16 | 0.238 | 0.138 | 0.0425 | -0.665 | -0.148 | -0.399 | -0.111 | 0.288 | 0.369 | -0.0176 | 0.0831 (inactive) | -0.0343 | -0.115 | -0.053 | -0.39 | 0.0909 | 0.0255 | 0.211 | 0.37
4 | CCOC(=O)[C@H](CC(C)C)NC(=O)CCC1CC(OC(=O)NCc2cccc3ccccc23)CC2(CCCC(COC(=O)NCCOc3ccccc3)O2)O1 (stereo not given in full) | 1.32 | -0.687 | 0.518 | 0.721 | -0.143 | 0.0162 | -0.253 | -0.311 | 0.556 | 0.266 | 0.496 | -0.309 (inactive) | -0.0048 | 0.0174 | 0.533 | 0.684 | 0.27 | 1.32 | 0.412 | 1.06
5 | O=C(NN=C1C[C@@H](O)[C@@H](O)[C@@H]2[C@@H]3C(=O)N(C[C@@H]4CCCO4)C(=O)[C@@H]3CC[C@H]12)OCc1ccccc1 | -0.453 | 1.16 | -0.156 | 0.0715 | 0.226 | 0.0377 | -0.0146 | 0.154 | 0.349 | 0.275 | 0.534 | 0.42 (inactive) | 0.0522 | -0.0081 | -0.273 | 0.109 | -0.0716 | -0.534 | -0.187 | 0.305
6 | CO[C@H]1COC(=O)CCC[C@@H](C)[C@H](OC)COC(=O)[C@@H](C)NC(=O)CC=C[C@@H]1C | -1.44 | -1.29 | 1.19 | -0.654 | -1.61 | -0.117 | 0.0483 | -0.0684 | 0.992 | -0.314 | -0.46 | 0.667 (inactive) | -0.0647 | -0.134 | -0.716 | -1.8 | -0.126 | 0.186 | 1.45 | -0.456
